Measured values from PubChem BioAssay AID2567 (National Center for Advancing Translational Sciences (NCATS), 2010).
Results filed as inconclusive are left out. Unmarked numbers belong to inactive results. Activity calls are given as the source filed them. The call rests on the fitted dose curve; in most records, active means well fitted antagonist curve with a large enough effect in the main read-out, with a control signal flat; inconclusive means small, poorly fitted or top-dose-only effect; inactive means no such curve, though single readings can be large or run the other way.

molecular target: Neuropeptide S receptor (Homo sapiens) (UniProt Q6W5P4); test: Confirmation Concentration-Response Assay for Antagonists of the Neuropeptide S Receptor: Calcium Signal Transduction, SAR for Probe; conditions: CHO-NPSR cells, NPS-induced calcium fluorescence, FDSS; series mostly up to 19.3 µM; activity change, negative = inhibition: at the top concentration
Method in brief: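 CHO cells stably expressing human NPSR, loaded with calcium dye; compounds added, then stimulated with NPS (60 nM in stimulation reagent). Fluorescence (Ex 480, Em 520–560 nm) recorded kinetically on FDSS; AC50 from Hill fit.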

Sequence of Neuropeptide S receptor (Homo sapiens) (Q6W5P4 whole entry, looked up): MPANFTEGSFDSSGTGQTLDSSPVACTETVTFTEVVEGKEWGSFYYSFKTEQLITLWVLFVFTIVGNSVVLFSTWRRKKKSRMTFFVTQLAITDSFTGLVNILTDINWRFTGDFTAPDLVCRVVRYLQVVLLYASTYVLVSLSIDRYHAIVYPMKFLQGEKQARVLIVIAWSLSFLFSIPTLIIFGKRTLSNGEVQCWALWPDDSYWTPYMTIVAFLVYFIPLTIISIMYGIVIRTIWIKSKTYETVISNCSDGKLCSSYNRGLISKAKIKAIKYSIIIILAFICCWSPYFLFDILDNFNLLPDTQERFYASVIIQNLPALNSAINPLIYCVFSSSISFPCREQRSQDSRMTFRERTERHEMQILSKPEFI

SMILES | activity change, negative = inhibition | Potency
COc1ccc(C2c3c(N)nc(CCCc4ccccc4)nc3Oc3ccc4ccccc4c32)cc1OC (stereo not given) | -53.4% [at 50.9 µM] | –
Cc1c(P(=S)(c2ccccc2)c2ccccc2)[n+]2ccccc2n1CC(=O)c1ccccc1 | – | 2.76 µM (active)
CN(C)C(=O)Oc1cccc([N+](C)(C)C)c1 | 20.5% | –
CCC(C)(CCN1CCOCC1)N(Cc1cc2ccccc2n(C)c1=O)C(=O)C1CCCCC1 (stereo not given) | – | 0.11 µM (active)
COc1cccc(C2c3c(ncn(-c4ccccc4C)c3=N)Oc3ccc4ccccc4c32)c1 (stereo not given) | – | 5.52 µM (active)
Cc1c(P(=S)(c2ccccc2)c2ccccc2)c2ccccc2n1CCCc1ccccc1 | -2.39% [at 50.9 µM] | –
COc1cccc(C2c3c(ncn(-c4ccccn4)c3=N)Oc3ccc4ccccc4c32)c1 (stereo not given) | – | 5.52 µM (active)
COc1ccc(C2c3c(nc(CCc4ccccc4)[nH]c3=O)Oc3ccc4ccccc4c32)cc1OC (stereo not given) | -61.9% [at 50.9 µM] | –
O=C(/C=C/c1ccco1)NC(=S)Nc1nc(-c2ccc3ccccc3c2)cs1 | 4.33% | –
CC(=O)c1sc(-c2ccccc2)cc1NS(=O)(=O)c1ccccc1 | 19.9% | –
Cc1c(P(=S)(c2ccccc2)c2ccccc2)c2ccccc2n1CCc1ccccc1 | -13.2% [at 50.9 µM] | –
CC1(C)Cc2c(c(N3CCOCC3)nc3sc4c(NCC5CCCO5)nnnc4c23)CS1 (stereo not given) | -40.4% | –
COc1ccc(C2c3c(n(CCCc4ccccc4)cnc3=N)Oc3ccc4ccccc4c32)cc1OC (stereo not given) | – | 5.52 µM (active)
COc1cc(/C=C2\SC(c3ccc(C)cc3)=NC2=O)cc(OC)c1O | 7.8% | –
COc1ccc(-n2cnc3c(c2=N)C(c2cccc(OC)c2)c2c(ccc4ccccc24)O3)cc1 (stereo not given) | – | 4.38 µM (active)
O=[N+]([O-])c1ccc(-c2nc(C(Cl)Cl)c3ccccc3n2)cc1 | -23.4% | –
Cc1cc2nc3ccc(=[N+](C)C)cc-3sc2cc1N | -7.55% | –
CCCCOc1ccc(OCCCN2CCOCC2)cc1 | 2.69% | –
COc1cccc(C2c3c(ncn(-c4ccccc4Br)c3=N)Oc3ccc4ccccc4c32)c1 (stereo not given) | – | 5.52 µM (active)
COC(=O)c1ccc(C(=O)OC)c(NC(=O)CSc2cccc[n+]2[O-])c1 | 17.1% | –
COc1cccc(C2c3c(ncn(-c4ccc(NC(C)=O)cc4)c3=N)Oc3ccc4ccccc4c32)c1 (stereo not given) | – | 5.52 µM (active)
N=C1c2ccccc2CN1c1ccc(N2CCOCC2)c(S(=O)(=O)Nc2ccc(Cl)cc2)c1 | – | 1.41 µM (active)
COc1cccc(C2c3c(ncn(-c4ccccc4C#N)c3=N)Oc3ccc4ccccc4c32)c1 (stereo not given) | – | 4.38 µM (active)
Cc1oc2c(c1C(=O)NCc1cccnc1)C(=O)c1ccccc1C2=O | 16.4% | –
COc1ccc(C2c3c(nc(Cc4ccccc4)[nH]c3=O)Oc3ccc4ccccc4c32)cc1OC (stereo not given) | 12.3% [at 50.9 µM] | –
COc1cccc(C2c3c(ncn(Cc4cccs4)c3=N)Oc3ccc4ccccc4c32)c1 (stereo not given) | – | 3.48 µM (active)
COc1ccc(C2c3ccc(OCc4ccccc4)cc3Oc3ncn(CCN4CCOCC4)c(=N)c32)cc1OC (stereo not given) | -60.5% [at 50.9 µM] | –
Cc1ccc(S(=O)(=O)Nc2cccc3ncccc23)s1 | – | 3.16 µM (active)
CCCCCN1C=CC=C/C1=C\C=C(C#N)C#N | -25.1% | –
COc1ccc(C2C3=C(N=CN(CCN4CCOCC4)C3N)Oc3ccccc32)cc1OC (stereo not given) | -2.32% [at 50.9 µM] | –
